Records with an inconclusive call do not appear. Entries that show only a call come without a potency. Calls of active or inactive are those of the source. The call rests on the fitted dose curve; in most records, active means well fitted inhibition curve with a large enough effect; inconclusive means small, poorly fitted or top-dose-only effect; inactive means no such curve, though single readings can be large or run the other way.
Key:
[1] = tested on: Zika virus NS2B-NS3 protease (unlinked complex); experiment: Primary screen GU Rhodamine qHTS for Zika virus inhibitors: Unlinked NS2B-NS3 protease assay (AID 1347159); further: nearly all actives have a fitted effect of over 60% in size
Outline: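 Unlinked NS2B/NS3, 25 nM; Rhod110 peptide, 1.5 microM; compounds, up to 114 microM. Reaction run 15 min at RT in 10 mM Tris-HCl pH 8.0, 0.01% Tween 20; kinetic fluorescence change fitted with a 4-parameter Hill model.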

[2] = tested on: Zika virus NS2B-NS3 protease (linked construct); experiment: Primary screen NINDS Rhodamine qHTS for Zika virus inhibitors (AID 1347160); further: nearly all actives have a fitted effect of over 55% in size
Outline: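 Single-chain NS2B-NS3 protease, 25 nM, pH 8.0; compounds preincubated 15 min. Activity: Rhodamine110 release from 1.5 microM substrate over 15 min, room temperature, data fitted to 4-parameter Hill.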
Potency means the concentration at half of the fitted maximal effect.

Structure (SMILES) | Potency [1] | Potency [2]
CC(C)N(CCCCOCC(=O)NS(C)(=O)=O)c1cnc(-c2ccccc2)c(-c2ccccc2)n1 | 7.94 µM (active) | 28.2 µM (active)
COc1ccc(N2CCOCC2)c2sc(NC(=O)N3CCC(C)(O)CC3)nc12 | inactive | –
C/C1=C\CCC(C)CCO[C@@H]2O[C@H](CO[C@@H]3OC[C@H](O)[C@H](O)[C@H]3OC1=O)[C@@H](O)[C@H](O)[C@H]2O (some centres not stated) | 31.6 µM (active) | –
COc1cc(C(=O)NC2CCN(C)CC2)ccc1Nc1ncc2c(n1)N(C1CCCC1)CC(F)(F)C(=O)N2C | inactive | inactive
COc1ccc2nc(S(=O)(=O)Cc3ncc(C)c(OC)c3C)[nH]c2c1 | inactive | inactive
CC(=O)OC1C[C@@]2(C)[C@@H](CC[C@@H](C)[C@]23Cc2c(O)cc4c(c2O3)CNC4=O)C(C)(C)[C@@H]1O (some centres not stated) | inactive | –
CC1=C(C(=O)O[C@@H]2O[C@H](COC3OCC(O)C(O)C3O)[C@@H](O)[C@H](O)[C@H]2O)C(C)(C)CCC1 (some centres not stated) | inactive | inactive
CC1(C)CC[C@]2(C(=O)O[C@@H]3O[C@H](CO)[C@@H](O)[C@H](O)[C@H]3O)CC[C@]3(C)C(=CCC4[C@@]5(C)C[C@@H](O)[C@H](O)[C@@](C)(CO)C5CC[C@]43C)C2[C@@H]1O (some centres not stated) | 10 µM (active) | –
COc1c2c(c(C)c3c1C(=O)OC3)O[C@@]1(C)CC(O)C(C(C)(C)O)[C@](C)(CCC(=O)O)[C@H]1C2 (some centres not stated) | inactive | inactive
CCn1cc(NC(=S)Nc2cc(Cl)ccc2OC)c(C(N)=O)n1 | inactive | inactive
Cc1ccc(NC(=O)Nc2cc(C(F)(F)F)ccc2F)cc1Nc1ccc2c(c1)NC(=O)/C2=C\c1ccc[nH]1 | 39.8 µM (active) | –
